# Measurements: PubChem BioAssay AID1347404 (Pan Lab, Icahn School of Medicine at Mount Sinai, 2020)
# The campaign covered roughly 140,000 compounds. About 860 (0.61%) were called active. The sample as a whole holds a higher share of actives than the screen did. Unmarked numbers belong to inactive results. No stated cut-off is given here; in the data, active means inhibition above about 25%; inactive means the rest.
# Target: E3 ubiquitin-protein ligase RBX1 (Homo sapiens) + Cullin-1 (Homo sapiens) (UniProt P62877+Q13616)
# Sequence (P62877 whole entry, looked up): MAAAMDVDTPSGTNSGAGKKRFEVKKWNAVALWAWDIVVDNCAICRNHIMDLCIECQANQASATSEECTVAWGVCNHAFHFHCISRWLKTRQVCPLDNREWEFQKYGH
# Sequence (Q13616 whole entry, looked up): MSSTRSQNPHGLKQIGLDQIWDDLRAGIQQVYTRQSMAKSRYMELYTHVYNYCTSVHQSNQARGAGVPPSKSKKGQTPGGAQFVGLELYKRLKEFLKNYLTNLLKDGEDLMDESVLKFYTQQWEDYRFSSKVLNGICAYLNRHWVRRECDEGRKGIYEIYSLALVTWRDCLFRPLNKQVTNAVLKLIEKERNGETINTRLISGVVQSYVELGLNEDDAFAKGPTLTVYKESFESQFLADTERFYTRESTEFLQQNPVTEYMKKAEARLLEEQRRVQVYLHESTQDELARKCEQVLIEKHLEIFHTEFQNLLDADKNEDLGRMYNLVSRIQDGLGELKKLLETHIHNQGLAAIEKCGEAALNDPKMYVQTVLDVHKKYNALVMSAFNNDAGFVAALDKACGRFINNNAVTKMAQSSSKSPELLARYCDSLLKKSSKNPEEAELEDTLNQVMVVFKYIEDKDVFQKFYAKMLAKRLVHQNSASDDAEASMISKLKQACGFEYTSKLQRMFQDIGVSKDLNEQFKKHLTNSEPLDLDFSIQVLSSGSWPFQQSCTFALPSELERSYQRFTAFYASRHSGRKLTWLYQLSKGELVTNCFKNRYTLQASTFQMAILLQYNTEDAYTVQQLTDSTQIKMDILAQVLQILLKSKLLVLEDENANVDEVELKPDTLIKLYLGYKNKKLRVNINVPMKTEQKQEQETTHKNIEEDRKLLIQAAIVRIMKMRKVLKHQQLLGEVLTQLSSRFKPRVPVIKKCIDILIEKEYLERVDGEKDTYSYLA
# Assay: blocks human RBX1-Cullin-1 di-ubiquitin formation (AID 1347404)
# Conditions: in vitro K48 di-Ub FRET, acceptor:donor ratio, 45 min; at 10 µM; active compounds read high
row,Structure (SMILES),inhibition
1,Nc1c(C(=O)Nc2ccc(F)c(Cl)c2)sc2nc(-c3ccc(F)cc3)ccc12,-0.694%
2,Cc1nc2ccccc2n1/N=C/c1ccccc1,3.45%
3,Nc1nnnn1/N=C/c1ccc([N+](=O)[O-])o1,5.46%
4,COc1cccc(OC/C=C/CN2CCN(C)CC2)c1,-3.35%
5,Cc1cc2nc(N3CCC(C(=O)NC45CC6CC(CC(C6)C4)C5)CC3)nc(C)c2cc1C,17.1%
6,CCCCCCCCCCCCOc1c(OC)cc(C(=O)O)cc1OC,26.5% (active)
7,CCc1ccc(-c2cc(C(F)(F)F)n3nc(C(=O)N(C)Cc4cnn(C)c4C)cc3n2)s1,-10.3%
8,C#CCOc1ccc(/C=C2\SC(=S)N(c3cccc(C(=O)O)c3)C2=O)cc1OC,-1.21%
9,CCCCc1nnc(SCC2=Nc3ccc(F)cc3C(=O)C2)n1C,-6.52%
10,COc1cc(C(=O)N/N=C(/C)c2cccnc2)cc(OC)c1OC,-15.1%
11,O=C(CSc1nc2scc(-c3ccccc3)c2c(=O)n1-c1ccccc1)c1ccccc1F,8.07%
12,COc1ccc(F)c(-c2nc(CN(C)Cc3nonc3C)c(C)o2)c1,3.31%
13,COC(=O)Nc1ccc(S(=O)(=O)N2CCn3c4c(c5cc(C)ccc53)CCCC42)cc1 (configuration not stated),-2.9%
14,CC(O)c1cn(C2CCN(c3nc4ccccc4s3)CC2)nn1 (configuration not stated),4.88%
15,O=C(NNc1cc(N2CCCC2)nc(N2CCCC2)n1)c1ccccc1,31.7% (active)
16,Cc1nn(-c2ccccc2)c(Cl)c1C1c2c(n[nH]c2-c2ccccc2)OC(=N)C1C#N (configuration not stated),-6.2%
17,CCN=C1CC=C(Br)C=C(C(=O)/C=C/c2ccccc2OC)C1=O,101% (active)
18,OCc1ccc(-c2cc(Cl)cc(Cl)c2)o1,-5.33%
19,O=C(NCN1CCN(CNC(=O)c2cccnc2)CC1)c1cccnc1,-0.31%
20,CCOc1cc(/C=C2/SC(=O)N(C(C)C)C2=O)ccc1O,-0.43%
21,COc1ccc(/C=C/C(=O)c2cc3ccccc3oc2=O)c(OC)c1,-5.94%
22,Cc1cc(OC(C)C(=O)N2CCN(c3ccccc3)CC2)cc(C)c1Cl (configuration not stated),12.3%
23,O=C(Nc1cccc(Cl)c1)C(=S)NCc1ccco1,3.18%
24,COc1cccc(C(=O)NC2(C(F)(F)F)C(=O)N=C3C2C(=O)NC(=O)N3c2ccc(C)cc2)c1 (configuration not stated),-7.22%
25,CC(Oc1ccc(F)cc1)C(=O)NC(C)c1ccccc1 (configuration not stated),-5.33%
26,C=CCC(=O)N1CCC(C2CCN(Cc3cccnc3)CC2)C1 (configuration not stated),0.333%

row,Structure (SMILES),inhibition
1,O=C(/C=C/c1ccc([N+](=O)[O-])o1)c1ccco1,-10.2%
2,CCC(C1=NN2C(=N)/C(=C\c3ccc(OC(=O)c4ccco4)cc3)C(=O)N=C2S1)c1ccccc1 (configuration not stated),-6.1%
3,COc1cc(/C=C(/C)[N+](=O)[O-])c2c(c1Br)CCCO2,-18%
4,Cc1cc(/C=C2\C(=O)NC(=S)N(c3ccc(Cl)cc3)C2=O)c(C)n1-c1ccccc1,1.69%
5,O=C(O)c1ccccc1C(=O)Nc1ccc(-c2cn3ccsc3n2)cc1,10.3%
6,N#CC1C(=N)OC2=C(CCC/C2=C/c2ccoc2)C1c1ccoc1 (configuration not stated),50.6% (active)
7,O=C(/C=C/c1ccccc1)Oc1cccc(C(=O)Nc2nc3ccccc3[nH]2)c1,14.2%
8,COC(=O)c1cccc(COC(=O)c2ccc(NC(C)=O)cc2)c1,1.6%
9,COc1cccc(CC2(CO)CCN(C(=O)c3cnn(C(C)C)c3)CC2)c1,4.94%
10,Cc1ccc(C2=NC(=O)OC2(C)C)c(C)c1,2.99%
11,CCOC(=O)C1(CCOC)CCN(Cc2ccc(C#CCCO)cc2)CC1,-1.32%
12,CCC(C)C(=O)Nc1ccc(I)cc1 (configuration not stated),3.94%
13,O=C(c1ccc2c(c1)C1C=CCC1C(c1ccccc1)N2)N1CCOCC1 (configuration not stated),-11.2%
14,COC(=O)C1=C(C)O[C@]23CCC[C@]12CC(=O)C3,2.4%
15,CC(=O)Nc1cc(C)ccc1[N+](=O)[O-],-2.27%
16,C=CCN1C(=O)N=C(Cc2ccc(-c3cccc(F)c3)o2)C1=O,2%
17,Cc1ccc(N2C(=O)c3ccccc3NC2c2ccc(OCc3ccccc3)cc2)cc1 (configuration not stated),8.59%
18,Cc1ccc(OC(=O)c2ccc(Br)cc2Br)c(C)c1,5.25%
19,N#Cc1cccc(-c2cccc(-c3ccn[nH]3)c2)c1,2.7%
20,COc1ccc(-c2n[nH]c(=O)c3ccccc23)cc1,0.605%
21,CC1=NC(=O)C(C#N)=C(C)C1CSCc1ccco1 (configuration not stated),0.332%
22,CN1CCC2(CC1)CC(=O)NC2=O,-1.86%
23,O=C(O)c1ccc2c(c1)[C@@H]1C=CC[C@@H]1[C@H](c1ccc3c4c(cccc14)CC3)N2,99.3% (active)
24,Cc1cc(C)cc(N2CC(C(=O)N3CCc4ccccc4C3)CC2=O)c1 (configuration not stated),6.46%
25,COc1cc(C2C3=C(CCCC3=O)OC3=C2C(=O)CCC3)ccc1OCC(=O)Nc1ccccc1,-1.19%
26,CCOC(=O)c1cc(N2C(=O)c3cccc4cccc(c34)C2=O)ccc1Cl,-1.46%

row,Structure (SMILES),inhibition
1,CCOC(=O)C1=c2s/c(=C/c3ccc(Cl)cc3)c(=O)n2C(=N)C(C(=O)OC)C1c1ccc(Cl)cc1 (configuration not stated),-2.16%
2,Cc1ccc(CCC(=O)NCc2ccc(Cl)cc2)cc1,-2.97%
3,CCOc1cc(Br)c(Br)c(C=Nc2cccc(NC(=O)c3ccc(Cl)cc3Cl)c2)c1O,13.5%
4,COCCNC(=O)C1CCN(c2nc(C)c3cc(C)c(C)cc3n2)CC1,-4.41%
5,COCCCNC(=O)c1ccc2c(c1N)C(=O)c1ccccc1C2=O,5.03%
6,CC(C)(C)NS(=O)(=O)Cc1ccc(Cl)cc1Cl,7.68%
7,Cc1noc(C)c1C(=O)CCCCCCCCCCCCCCC(=O)O,-8.93%
8,CC(C)NC(=O)Cc1coc2ccc(C(C)(C)C)cc12,5.19%
9,CCn1cc(/C=C2\SC(=O)N(CC(=O)Nc3cccc(C)c3)C2=O)c2ccccc21,0.178%
10,Cc1c(/C=N/NC(=O)CSc2nc3ccccc3s2)c2ccccc2n1C,5.36%
11,Cc1cc(N2C(=O)C(=O)C(C(=O)c3ccc(F)cc3)C2c2ccccc2)no1 (configuration not stated),-4.72%
12,Clc1ccc(-c2cc3ccccc3o2)cc1,-1.45%
13,CC(=O)N1N=C(c2ccc(Cl)cc2Cl)CC1c1ccccc1 (configuration not stated),-1.24%
14,C=CCNC(=O)C1CCN(S(=O)(=O)N(C)C)CC1,8.77%
15,Cc1[nH]nc2c1C(c1cccc(OCc3ccccc3Cl)c1)C(C#N)C(=N)O2 (configuration not stated),-9.52%
16,CNCC#CCOc1ccccc1C(C)(C)C,-2.15%
17,CCOC(=O)c1cnc2c(C)cc(Cl)cc2c1N1CCN(Cc2ccccc2)CC1,-3.19%
18,O=C(c1ccco1)N(Cc1cccs1)c1ccc(O)cc1,-0.924%
19,O=C(Nc1ccccc1O)c1cccc(S(=O)(=O)Nc2ccc(F)cc2)c1,1.23%
20,COc1cccc(OC)c1C(=O)Oc1ccc(Br)cc1Br,3.84%
21,O=C(O)c1cc2c(s1)C=Cc1ccccc1C2,4.96%
22,CCOc1cccc(CC(=O)N2CCc3c([nH]c4ccccc34)C2c2ccc(F)cc2)c1OCC (configuration not stated),1.07%
23,CCN(CC)C(=O)CSc1nc2sc3c(c2c(=O)n1C)CCC3,1.01%
24,CN1CCC(N2CCCC2C(=O)Nc2ccc(-c3cccc(F)c3)cc2)CC1 (configuration not stated),-3.33%
25,N#Cc1c(-c2ccccc2)c(-c2ccccc2)n[nH]c1=O,49.7% (active)
